Test results taken from PubChem BioAssay (NCI).
About 79,000 compounds went through this panel and 15% of them were active in at least one assay; those are over-represented in the sample as a whole. A number with no mark means an inactive call. The source made the active and inactive calls. No stated cut-off is given here; in the data, active means growth inhibition above about 70%; inactive means the rest.

Tests used:
[1] = NCI Yeast Anticancer Drug Screen. Data for the rad50 strain (AID 155);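 further: 0% = growth of vehicle-only cultures of the same strain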; details: S. cerevisiae rad50 strain growth inhibition; at 50.0 µM; stronger effect = higher value
How it was run: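 Genetically altered yeast (DNA repair pathway); compound treatment; growth inhibition vs vehicle ctrl.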

[2] = NCI Yeast Anticancer Drug Screen. Data for the mec2-1 strain (AID 157); details: S. cerevisiae mec2-1 strain, at 50.0 µM, stronger effect = higher value
How it was run: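 Vehicle-treated cultures served as reference for growth inhibition of compound-exposed mec2-1 yeast.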

[3] = NCI Yeast Anticancer Drug Screen. Data for the sgs1 mgt1 strain (AID 161);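 further: 0% = growth of cultures given vehicle only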; details: S. cerevisiae sgs1 mgt1 strain, at 50.0 µM, stronger effect = higher value
How it was run: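 Read-out: growth inhibition vs vehicle controls. Cells: mutant yeast strain deficient in DNA damage repair.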

[4] = NCI Yeast Anticancer Drug Screen. Data for the cln2 rad14 strain (AID 165);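 further: 0% = growth equal to vehicle treated cultures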; details: S. cerevisiae cln2 rad14 strain, at 50.0 µM, stronger effect = higher value
How it was run: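 Each compound was tested on cln2 rad14 yeast. Inhibition of growth was calculated against vehicle-exposed controls.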

[5] = NCI Yeast Anticancer Drug Screen. Data for the bub3 strain (AID 167); details: S. cerevisiae bub3 mutant strain, at 50.0 µM, stronger effect = higher value
How it was run: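 Yeast carrying a defined mutation is treated with each compound, and growth is compared with that of vehicle-exposed cells to give inhibition.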

[6] = NCI Yeast Anticancer Drug Screen. Data for the mlh1 rad18 strain (AID 175); details: S. cerevisiae mlh1 rad18 strain growth inhibition; at 50.0 µM; stronger effect = higher value
How it was run: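 Vehicle-treated cultures served as the reference for growth inhibition in a yeast strain carrying DNA damage repair alterations exposed to each compound.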

Row | Structure (SMILES) | growth inhibition [1] | growth inhibition [2] | growth inhibition [3] | growth inhibition [4] | growth inhibition [5] | growth inhibition [6]
1 | CC(=O)OCC1OC(OC(C)=O)C(NC(=O)c2ccc(Br)cc2)C(OC(C)=O)C1OC(C)=O (configuration not stated) | 42.1% | 19.4% | 39.5% | 19.6% | -1.1% | 31.8%
2 | CCOC(=O)c1c[nH]c(C(=O)OCC)c1C | 14.4% | 6.6% | 4.2% | -59.9% | -4.5% | 14.2%
3 | CCCCc1ccc2[n+](c1)C(C(=O)OCC)=PC2 (configuration not stated) | -18.1% | -36.8% | -21.4% | -18.9% | -19.9% | -11.9%
4 | O=C1C=CC(=O)C1 | 16% | -7.95% | 3.15% | -0.3% | 5.65% | -3.75%
5 | O=C1NC(N2CCCC(CO)C2)=N/C1=C\c1ccccc1 (configuration not stated) | -15.6% | -2.85% | 10% | 7.6% | 7.15% | -33.7%
6 | CCc1cccc(C(=O)NCCN(C)C)c1[N+](=O)[O-] | -10.4% | -17.9% | -12.2% | 22% | -11.9% | -5%
7 | O=C(O)c1ccccc1Cc1c[nH]c2ccccc12 | -37.3% | 4.95% | -0.8% | -15.3% | 41.3% | -5.05%
8 | Cc1ccc(N=NC(C2=NC(=O)CS2)c2nc3ccccc3[nH]2)cc1 (configuration not stated) | -55% | -31% | -52.8% | -44.8% | -56% | -73.8%
9 | CCCCCCCCCCCCCCCCCC(C)O (configuration not stated) | -8.7% | -13.2% | -1.05% | 1.85% | -10.4% | -10.8%
10 | O=C1c2ccccc2C(C2N=Nc3ccccc32)c2ccccc21 (configuration not stated) | 7.1% | 5.15% | 15.6% | 26.1% | 3.8% | 6.2%
11 | O=C(O)C1CCC(C(=O)O)CC1.[NH-]C1CCCCC1[NH-].[Pt+2] (configuration not stated) | 45.6% | -29.9% | -1.15% | 6.9% | -19.9% | -70.4%
12 | Cc1csnn1 | -12.7% | -17.9% | 8.5% | -1.4% | -1.6% | -21.6%
13 | COc1cc(-c2ccc([NH2+][B-](F)(F)F)c(OC)c2)ccc1[NH2+][B-](F)(F)F | 21.7% | -2.05% | 37.3% | 29.1% | 9.1% | 18.9%
14 | Cn1c(=O)c2c(nc(CCCCCCCCc3nc4c(c(=O)n(C)c(=O)n4C)n3C)n2C)n(C)c1=O | -7.5% | 19.9% | -24.8% | -45% | -14.8% | -14.7%
15 | CC(C)CCCC(C)C1CCC2C3CCC4CC(N5CCCCC5)CCC4(C)C3CCC12C (configuration not stated) | 5.5% | -9.6% | -16.1% | -20.8% | 4.55% | 17.1%
16 | O=C(Nc1cc(-c2ccccc2)[nH]n1)c1ccccc1Cl | 22.1% | 16.6% | 60.5% | 31.2% | 42.1% | 28.3%
17 | CCCCC/C=C/C(CC)(C(=O)OCC)C(=O)OCC | -5.95% | 20.9% | 13.6% | -60% | 40.9% | 6.1%
18 | CCCCC(CC)C1OCCS1 (configuration not stated) | 5.95% | -24.4% | -4.3% | 1.9% | -17% | -10%
19 | CCC1(CCBr)C(=O)NC(=Nc2ccccc2)NC1=O (configuration not stated) | 5.6% | -5.8% | 5.9% | -41.1% | 9.9% | -14.3%

Row | Structure (SMILES) | growth inhibition [1] | growth inhibition [2] | growth inhibition [3] | growth inhibition [4] | growth inhibition [5] | growth inhibition [6]
20 | COC1(c2ccccc2)N=C(c2ccc([N+](=O)[O-])cc2)OC1(C)C (configuration not stated) | 4% | 1.7% | 6.1% | 38% | -4.85% | -4.8%
21 | CC1(C)CC(N2CCN(C3CC(C)(C)NC(C)(C)C3)CC2)CC(C)(C)N1 | -12.7% | -19.6% | -18.8% | -8.3% | -14.2% | -29.6%
22 | O=c1onc2n1-c1cc(Cl)ccc1C(=S)N1CSCC21 (configuration not stated) | 1% | 8.15% | 13.5% | 5.4% | 2.5% | 11.6%
23 | COC1CCCC2CC3=C(CCCC3)OC21 (configuration not stated) | -6.45% | 3.5% | 5.1% | -101% | -14% | -13.5%
24 | COc1cc(C=Nc2ccc3c(c2)OCO3)ccc1OC(=O)c1ccccc1 | 5.3% | 7.6% | 8.35% | 8.25% | 12.9% | -5.5%
25 | C[n+]1ccccc1/C=C/c1ccc([N+](=O)[O-])cc1 | 9% | 5.8% | 13.2% | -10.3% | -1.8% | 6.3%
26 | Cc1ccc(S)c(C(O)(C(F)(F)F)C(F)(F)F)c1 | -4.75% | 3.65% | 11.7% | 3.55% | 8.3% | 23.2%
27 | CN(Cc1nc2c(N)nc(N)nc2nc1N)c1ccc(C(=O)NC(CCC(=O)O)C(=O)O)cc1 (configuration not stated) | 7.65% | 42.2% | 22.3% | -7.4% | -1.95% | -26.1%
28 | CCN1CCCC(N)C1 (configuration not stated) | -26.1% | -23.2% | -34.9% | 11.8% | -41.8% | -27.9%
29 | CN(Cc1ccc(Cl)cc1)C(=O)NCCCCCCNC(=O)N(C)Cc1ccc(Cl)cc1 | 96.8% (active) | 96.6% (active) | 95.7% (active) | 96.2% (active) | 95.7% (active) | 96.8% (active)
30 | CC(=O)OCC1OC(Sc2ccc([N+](=O)[O-])cc2)C(OC(C)=O)C(OC(C)=O)C1OC(C)=O (configuration not stated) | 12.3% | -11.8% | -12.1% | -1.35% | -1.05% | 17.9%
31 | CCCCOC(=O)C(C)OC(=O)Nc1ccccc1 (configuration not stated) | 5.85% | 23.4% | 16.1% | -52.6% | 18.6% | 12%
32 | CCOP(=O)(OCC)/C(C#N)=C\c1ccc(N(C)C)cc1 | 13.5% | 6.3% | 10.2% | -13.7% | 6.35% | -0.65%
33 | CCCCC(CCCC)NCC(C)OC(=O)c1ccc(N)cc1 (configuration not stated) | 20.6% | -2.35% | 0.5% | -26.8% | -6% | 16.3%
34 | COc1ccc2c(c1)N(S(=O)(=O)c1ccc(C)cc1)C[C@@H]1c3cc(O)c(OCc4ccccc4)cc3O[C@H]21 | -8.95% | 7.9% | -7.8% | -6.8% | 2.4% | 15.6%
35 | CN(C)C(=S)Oc1ccc([N+](=O)[O-])cc1Cl | 17.9% | 6.95% | 4.95% | 19.4% | -3.3% | 29.3%
36 | O=Cc1cccc2ccc3cccc(C(=O)O)c3c12 | 34% | 12% | 17.9% | 13.2% | 30.1% | -8.7%
37 | CNC(=O)N(c1ccccc1)C1CCCCC1 | 15.8% | 13.8% | -2.5% | -65.5% | 9.8% | 1.15%
